Counter-ions that a name gives are not always drawn. ± gives the standard deviation.

This assay deals with Danio rerio Tg(wt1b:EGFP) embryo, pronephros. Nature of the assay: glomerular separation, fold change vs DMSO control; higher = glomeruli further apart (abnormal). Particulars: 25 µM; exposure: 24-48 hpf. The method in brief:
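Every feature is expressed as a fold change relative to the averaged DMSO-treated embryos of the same day. The exposure ran from 24 to 48 hpf at 28.5°C, with dechorionated Tg(wt1b:EGFP) zebrafish embryos in HEPES-buffered E3 containing 0.003% PTU, 0.5% DMSO and 25 μM compound. Dorsal pronephros images taken in agarose-filled 96-well plates were reduced to maximum projections, on which 16 reference points were set by hand in Fiji for a macro to compute distances and angles. Values more than 2 SD from the feature mean were not used.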
Compound `CCCNC(C)(C)COC(=O)c1ccccc1` [Meprylcaine hydrochloride] displayed a glomerular separation of 1.08 ± 0.26.

The compound `CC(C)NC[C@H](O)COc1ccc(CC(N)=O)cc1` [(S)-(-)-Atenolol] showed a glomerular separation of 0.84 ± 0.24.

Compound `Cc1cc(NS(=O)(=O)c2ccc(N)cc2)no1` [Sulfamethoxazole] showed a glomerular separation of 0.872 ± 0.23.

Compound `CN(C)CCN1C(=O)c2ccccc2N(C)c2ccccc21` [Dibenzepine hydrochloride] returned a glomerular separation of 1.21 ± 0.68.

The compound `COc1cccc2c1C(=O)c1c(O)c3c(c(O)c1C2=O)C[C@@](O)(C(=O)CO)C[C@@H]3O[C@H]1C[C@H](N)[C@@H](O)[C@H](C)O1` [Epirubicin hydrochloride] registered a glomerular separation of 1.93 ± 0.41.

Turning to `OCCOCCN1CCN(C2=Nc3ccccc3Sc3ccccc32)CC1` [Quetiapine hemifumarate], the glomerular separation was determined as 0.872 ± 0.15.

In the case of `O=C(Oc1cccc2cccnc12)c1ccccc1` [Benzoxiquine], the glomerular separation came out at 3.04 ± 1.1.

For `CC(=O)c1ccc2c(c1)N(CCCN(C)C)c1ccccc1S2` [Acetopromazine maleate salt], the glomerular separation was 0.953 ± 0.23.

With `O=C1CCc2ccc(OCCCCN3CCN(c4cccc(Cl)c4Cl)CC3)cc2N1` [Aripiprazole], the glomerular separation was determined as 0.976 ± 0.16.

In turn, `C[C@]12CCC(=O)C=C1CC[C@@H]1[C@@H]2[C@@H](O)C[C@@]2(C)[C@H]1CC[C@]2(O)C(=O)CO` [Hydrocortisone base] returned a glomerular separation of 1.25 ± 0.65.

As for `O=C1CN2Cc3c(ccc(Cl)c3Cl)N=C2N1` [Anagrelide], the glomerular separation was 1.1 ± 0.67.

With `N=C(N)NC(=O)c1nc(Cl)c(N)nc1N` [Amiloride hydrochloride dihydrate], the glomerular separation is 0.835 ± 0.27.

As to `CNCC(O)c1ccc(O)c(O)c1` (centres undefined) [Racepinephrine hydrochloride], the glomerular separation was 0.935 ± 0.21.

As to `CCCc1nn(C)c2c(=O)[nH]c(-c3cc(S(=O)(=O)N4CCN(C)CC4)ccc3OCC)nc12` [Sildenafil], the glomerular separation stood at 1.12 ± 0.37.

Compound `C[C@]12CC[C@@H]3c4ccc(OS(=O)(=O)O)cc4CC[C@H]3[C@@H]1CCC2=O` [Estropipate] came in with a glomerular separation of 1.27 ± 0.59.

In turn, `COc1c(O[C@@H]2O[C@H](CO)[C@@H](O)[C@H](O)[C@H]2O)cc2c(c1OC)-c1ccc(SC)c(=O)cc1[C@@H](NC(C)=O)CC2` [Thiocolchicoside] displayed a glomerular separation of 1.03 ± 0.41.

`O=C(c1ccccc1)c1ccc2n1CCC2C(=O)O` (centres undefined) [Ketorolac tromethamine] came in with a glomerular separation of 1 ± 0.43.

In turn, `CC#C[C@]1(O)CC[C@H]2[C@@H]3CCC4=CC(=O)CCC4=C3[C@@H](c3ccc(N(C)C)cc3)C[C@@]21C` [Mifepristone] registered a glomerular separation of 0.949 ± 0.33.

`CN(C)c1cc(NC(=O)CNC(C)(C)C)c(O)c2c1C[C@H]1C[C@H]3[C@H](N(C)C)C(O)=C(C(N)=O)C(=O)[C@@]3(O)C(O)=C1C2=O` [Tigecycline] displayed a glomerular separation of 0.759 ± 0.22.

In turn, `COc1cc([C@@H]2c3cc4c(cc3[C@@H](O[C@@H]3O[C@@H]5CO[C@@H](C)O[C@H]5[C@H](O)[C@H]3O)[C@H]3COC(=O)[C@H]23)OCO4)cc(OC)c1O` [Etoposide] had a glomerular separation of 0.917 ± 0.24.

The compound `CC1(C)O[C@@H]2C[C@H]3[C@@H]4C[C@H](F)C5=CC(=O)CC[C@]5(C)[C@H]4[C@@H](O)C[C@]3(C)[C@]2(C(=O)CO)O1` [Flurandrenolide] registered a glomerular separation of 1.09 ± 0.49.

`CN(C)CCOC1=Cc2ccccc2Sc2ccc(Cl)cc21` [Zotepine]: the glomerular separation is 0.933 ± 0.24.

`CS(=O)(=O)Nc1ccc([N+](=O)[O-])cc1Oc1ccccc1` [Nimesulide] displayed a glomerular separation of 3.39 ± 1.9.

The compound `CC1(C)O[C@@H]2C[C@H]3[C@@H]4CCC5=CC(=O)CC[C@]5(C)[C@@]4(F)[C@@H](O)C[C@]3(C)[C@]2(C(=O)CCl)O1` [Halcinonide] gave a glomerular separation of 2.01 ± 0.91.

The compound `CN(Cc1cnc2nc(N)nc(N)c2n1)c1ccc(C(=O)N[C@@H](CCC(=O)O)C(=O)O)cc1` (racemic) [Amethopterin (R,S)] had a glomerular separation of 1.29 ± 0.49.

On to `CC(=O)Oc1ccccc1C(=O)O` [Acetylsalicylic acid], for which the glomerular separation came out at 1.2 ± 0.37.

`CCN(CC)CCCC(C)Nc1c2ccc(Cl)cc2nc2ccc(OC)cc12` (centres undefined) [Quinacrine dihydrochloride hydrate] showed a glomerular separation of 0.766 ± 0.2.

In the case of `CCCOc1ccc2[nH]c(NC(=O)OC)nc2c1` [Oxibendazol], the glomerular separation stood at 5.39 ± 2.3.

The compound `O=C(O)CN(CCN(CC(=O)O)CC(=O)O)CCN(CC(=O)O)CC(=O)O` [Pentetic acid] yielded a glomerular separation of 1.23 ± 0.47.

As for `CN(Cc1cnc2nc(N)nc(N)c2n1)c1ccc(C(=O)N[C@@H](CCC(=O)O)C(=O)O)cc1` [Methotrexate], the glomerular separation is 1.19 ± 0.59.

On to `CN1CCC[C@@H]1CCO[C@](C)(c1ccccc1)c1ccc(Cl)cc1` [Clemastine fumarate], for which the glomerular separation came to 0.925 ± 0.57.

`OCCN1CCN(CCCN2c3ccccc3Sc3ccc(C(F)(F)F)cc32)CC1` [Fluphenazine dihydrochloride]: the glomerular separation is 1.03 ± 0.53.

With `CN1CCN(CC(=O)N2c3ccccc3C(=O)Nc3cccnc32)CC1` [Pirenzepine dihydrochloride], the glomerular separation was 1.19 ± 0.65.

Take `CN(C)CCCOc1nn(Cc2ccccc2)c2ccccc12` [Benzydamine hydrochloride]: the glomerular separation is 1.24 ± 0.21.

In turn, `CCN(Cc1ccncc1)C(=O)C(CO)c1ccccc1` (centres undefined) [Tropicamide] gave a glomerular separation of 0.966 ± 0.68.

For the compound `O=C1CCC(N2C(=O)c3ccccc3C2=O)C(=O)N1` (centres undefined) [Thalidomide], the glomerular separation stood at 0.439 ± 0.097.

In turn, `O=C(O)c1cn(C2CC2)c2cc(N3CCNCC3)c(F)cc2c1=O` [Ciprofloxacin hydrochloride monohydrate] registered a glomerular separation of 0.914 ± 0.36.

Consider `CC(C)(O/N=C(\C(=O)N[C@@H]1C(=O)N2C(C(=O)[O-])=C(C[n+]3ccccc3)CS[C@H]12)c1csc(N)n1)C(=O)O` [Ceftazidime pentahydrate], for which the glomerular separation stood at 0.761 ± 0.12.

`c1ccc(C2CN3CCSC3=N2)cc1` (centres undefined) [Tetramisole hydrochloride] came in with a glomerular separation of 0.817 ± 0.29.
